According to PubChem BioAssay AID686978 (National Center for Advancing Translational Sciences (NCATS), 2013):
Among all 420,000 compounds or so, about 64,000 (15%) were called active. Inconclusive results (about 27%) are left out. These entries were drawn from the full list. A number with no mark means an inactive call. Calls come from the whole dose curve; as a rule, active = well fitted inhibition curve with a large enough effect; inconclusive = small, poorly fitted or top-dose-only effect; inactive = flat fitted curve, though single readings scatter.

Experiment: qHTS for Inhibitors of human tyrosyl-DNA phosphodiesterase 1 (TDP1): qHTS in cells in absence of CPT; note: nearly all actives have a fitted effect of over 55% in size
Details: DT40 Tdp1-/- hTDP1 cells, no CPT, ATP luminescence, 48 h; activity change, negative = growth inhibition: at 46.2 µM (top of the series)
Procedure, shortened: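 A cellular qHTS used chicken DT40 cells lacking endogenous Tdp1 but carrying stably transfected human TDP1. Compounds were applied without camptothecin, and cell growth kinetics were judged by ATP-dependent luminescence after ≥48 hr.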
% is set by controls: 0 for no effect and ±100 for the full control effect; potency is the fitted concentration of half-maximal effect.

SMILES | activity change, negative = growth inhibition [%] | Potency
O=C(N/N=C/c1ccc(Cl)c(Cl)c1)c1ccc2nc[nH]c2c1 | – | 23.1 µM (active)
CCN(CC)c1ccc(NC(=O)CN2C(=O)c3cccnc3Oc3ccc(Cl)cc32)c(C)c1 | – | 13 µM (active)
Cc1cccc(N(C)C(=O)c2cc3c(=O)[nH]c4ccc(C)cc4c3s2)c1 | – | 5.17 µM (active)
CNC(=O)c1nnc(Cc2ccc(Cl)cc2)o1 | -2.66 | –
CCCn1c(C(O)c2cc(OC)ccc2OC)nc2ccccc21 (configuration not stated) | -14.8 | –
O=C(Cc1ccc(F)cc1)N1CCN=C1SCc1cccc([N+](=O)[O-])c1 | 4.03 | –
CN(C)C=NC(=O)c1cccn1-c1ncc(C(F)(F)F)cc1Cl | -0.565 | –
Cc1c(NC(=O)C(=O)N/N=C/c2cccs2)c(=O)n(-c2ccccc2)n1C | -8.59 | –
Cc1ccc(C)c(OCCC(=O)OCC(=O)c2ccc3c(c2)NC(=O)CO3)c1 | 4.85 | –
Cc1ccc(-n2nc(N)c3c(=O)oc(N(C)C)nc32)cc1 | -0.449 | –
C=CCOc1ccccc1NC(=O)CN1C(=O)CNC1=O | -7.28 | –
CC(=O)OCC(=O)C1(O)CCC2C3CC(C)C4=CC(=O)CCC4(C)C3C(O)CC21C (configuration not stated) | -17.1 | –
COc1cc(=O)n2c(c1C(=O)NC(C)c1ccco1)CCN(C(=O)c1cn3ccc(C)cc3n1)CC2 (configuration not stated) | -7.59 | –
Cc1cc2nc(-c3ccc(NC(=O)c4cc5ccccc5o4)cc3)oc2cc1C | -3.82 | –
Cc1cc(O)c(NC(=O)c2ccc(C)c([N+](=O)[O-])c2)cc1C | -20.8 | –
Cc1nnc(C)n1/N=C/c1ccc(C(C)C)cc1 | -3.59 | –
Cc1cc(C(C)(C)C)oc1C(=O)N(CC(=O)NC1CCCC1)Cc1ccc(Cl)cc1 | – | 14.1 µM (active)
COc1ccccc1C(=O)NCCC(=O)NN1C(=O)NC2(CCCCC2)C1=O | -12 | –
COc1ccc(CNC(=O)C2CCCC2)cc1 | -24 | –
COc1cc(C(=O)OCC(=O)NC23CC4CC(CC(C4)C2)C3)cc(OC)c1OC | – | 18.4 µM (active)
COc1ccc(NC(=O)CN2C(=O)C(c3ccccc3)=NC23CCCCCC3)cc1OC | – | 18.4 µM (active)
CC(C)C(C(=O)NCc1ccco1)N(CC1CCCO1)C(=O)CNS(=O)(=O)c1ccc(F)cc1 (configuration not stated) | -5.83 | –
COc1ccc(NC2CCCN(C(=O)c3ccccc3-c3ncc[nH]3)C2)cc1 (configuration not stated) | -7.25 | –
CCCCC(=O)N(c1ccc(OC)cc1)C1C=CS(=O)(=O)C1 (configuration not stated) | -8.95 | –
COC(=O)CCCC1=CC2=CC(=O)C(C)(OC(=O)c3cccs3)C(=O)C2=CN1c1cccc(C#N)c1 (configuration not stated) | -14 | –
COCC(=O)N=Nc1c(O)[nH]c2ccccc12 | -18.6 | –

SMILES | activity change, negative = growth inhibition [%] | Potency
CSc1sc(C(=O)NNC(=O)c2ccc(Cl)cc2)c2c1C=CCC2 | -20.5 | –
NS(=O)(=O)c1ccc(CCNC(=O)CNC(=O)Cc2ccccc2)cc1 | 12.8 | –
CCc1noc(C)c1C(=O)N1CCN(S(=O)(=O)c2cccc(C(F)(F)F)c2)CC1 | -1.34 | –
CCn1c(C)c(C)c2cc(C(=O)NCCc3cc(OC)ccc3OC)ccc21 | – | 14.6 µM (active)
Cc1ccc(OCCNC(=O)CN2C(=O)NC3(CCCC3)C2=O)cc1 | -13.8 | –
COCCN1C(=O)C(=O)/C(=C(/O)c2ccc(S(=O)(=O)N3CCOCC3)cc2)C1c1ccc(O)c(OC)c1 (configuration not stated) | 17.3 | –
N#C/C(=C\C1=C(N2CCOCC2)C(=C\c2ccccc2)/CC1)C(=O)Nc1ccccc1F | – | 14.6 µM (active)
O=C1CCC(C(=O)N2CCCCO2)CN1Cc1cccc(C(F)(F)F)c1 (configuration not stated) | -0.0376 | –
O=C(Nc1cccc(NC(=O)c2cccc(F)c2)c1)c1ccccc1 | -9.75 | –
Cc1nc2ccc(N)nc2nc1C | 0.191 | –
CC(C)(C)c1ccc(C(=O)N2CCC(C(=O)N3CCCCC3)CC2)cc1 | -24.3 | –
CC(Sc1nc2ccccc2c(=O)n1Cc1ccco1)C(=O)c1ccccc1 (configuration not stated) | -5.11 | –
O=C(NCCS(=O)(=O)NCc1ccc(F)cc1)c1ccccc1 | -11.1 | –
O=C(OCc1ccc([N+](=O)[O-])cc1)C1CC(=O)N(Cc2ccccc2Cl)C1 (configuration not stated) | -29.7 | –
COCC(C)NCc1cc(Br)ccc1OC (configuration not stated) | -10.7 | –
CSC1=NCCN1C(=O)c1ccc(S(=O)(=O)N2CCOCC2)cc1 | -6.06 | –
COc1ccc(S(=O)(=O)Nc2ccc(S(=O)(=O)N3CCCCC3)cc2)cc1OC | -18.2 | –
N=C(N)SCc1cccc2ccccc12 | – | 20.6 µM (active)
CCCCN(C(=O)C(CCSC)N1C(=O)c2ccccc2C1=O)c1c(N)n(CCC)c(=O)[nH]c1=O (configuration not stated) | 19 | –
Cc1cc(C)c2c(-n3cccc3)c(C(=O)NNS(=O)(=O)c3ccc(F)cc3)sc2n1 | 3.21 | –
CCCS(=O)(=O)N1CCN(C(=O)c2cccs2)CC1 | -5.67 | –
Cc1cc(C)n(CCC(=O)N2CCN(S(=O)(=O)c3ccc(C)c(C)c3)CC2)n1 | 10.6 | –
COCCNc1ncnc2ccc(-c3ccccc3CN(C)C)cc12 | -13.2 | –
CC(Sc1nnc(COc2ccccc2)n1-c1ccccc1)C(=O)O (configuration not stated) | -4.89 | –
Cc1csc(NC(=O)CSc2nc(=O)cc(N)n2-c2ccc(F)cc2)n1 | 9.25 | –
COc1ccc(NC(=O)CN2C(=O)NC(C)(c3ccccc3)C2=O)cn1 (configuration not stated) | 5.71 | –
